# Laboratory results published in PubChem BioAssay (NCI).
# Several values for one entry are separate records, joined by “and”; a condition that tells them apart may be missing. Identical values can stand only once. Compounds without any hit were thinned out: in the full panel of roughly 79,000, 15% have a hit. More than one record can exist for a structure, and the calls need not agree. Activity calls are given as the source filed them. No stated cut-off is given here; in the data, active means growth inhibition above about 70%; inactive means the rest.
# Tests used:
# [1] = NCI Yeast Anticancer Drug Screen. Data for the rad52 strain (AID 147);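 further: 0% = growth of vehicle-treated control cultures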; settings: S. cerevisiae rad52 mutant growth inhibition, stronger effect = higher value
# In short: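 Compounds are applied to a genetically defined yeast strain lacking normal DNA damage repair, and inhibition of growth is expressed relative to cultures given vehicle only.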
# [2] = NCI Yeast Anticancer Drug Screen. Data for the wt1 strain (AID 149);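 further: 0% = growth of vehicle-treated wt1 cultures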; settings: S. cerevisiae wt1 strain (SPY 50644) growth inhibition, stronger effect = higher value
# In short: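 wt1 strain grown with compound or vehicle; inhibition taken from the growth difference.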
# [3] = NCI Yeast Anticancer Drug Screen. Data for the rad50EPP+ strain (AID 151);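 further: 0% = growth of vehicle-treated control cultures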; settings: S. cerevisiae rad50 mutant strain, stronger effect = higher value
# In short: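 Compounds were applied to the rad50EPP+ yeast strain, which bears a defined DNA repair alteration, and growth inhibition was determined relative to vehicle-treated cultures.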
# [4] = NCI Yeast Anticancer Drug Screen. Data for the mgt1 strain (AID 153); settings: S. cerevisiae mgt1 mutant growth inhibition, stronger effect = higher value
# In short: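 Strain: mgt1 yeast, one of a set carrying defined DNA damage repair or cell cycle control alterations. Compound-treated growth compared with vehicle.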
# [5] = NCI Yeast Anticancer Drug Screen. Data for the rad50 strain (AID 155);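 further: 0% = growth of vehicle-only cultures of the same strain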; settings: S. cerevisiae rad50 strain growth inhibition, stronger effect = higher value
# In short: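 DNA repair mutant yeast, compound exposure, growth read-out; inhibition is taken relative to vehicle.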
# [6] = NCI Yeast Anticancer Drug Screen. Data for the mec2-1 strain (AID 157); settings: S. cerevisiae mec2-1 strain, stronger effect = higher value
# In short: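 Strain: mec2-1 (DNA repair/cell cycle alteration). Compound exposure, then growth measured; inhibition expressed relative to vehicle.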
# [7] = NCI Yeast Anticancer Drug Screen. Data for the rad14 strain (AID 159);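 further: 0% = growth of vehicle-treated control cultures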; settings: S. cerevisiae rad14 strain growth inhibition, stronger effect = higher value
# In short: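 DNA repair-defective yeast, compound-exposed; % growth inhibition derived by comparison with vehicle-treated controls.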
# [8] = NCI Yeast Anticancer Drug Screen. Data for the sgs1 mgt1 strain (AID 161);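 further: 0% = growth of cultures given vehicle only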; settings: S. cerevisiae sgs1 mgt1 strain, stronger effect = higher value
# In short: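 Genetically altered yeast, compound exposure, growth inhibition relative to vehicle.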
# [9] = NCI Yeast Anticancer Drug Screen. Data for the CLN2oe strain (AID 163);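 further: 0% = growth of vehicle-only control cultures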; settings: S. cerevisiae CLN2oe strain, stronger effect = higher value
# In short: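 Growth of a genetically modified yeast strain is measured after compound exposure and compared with cultures given vehicle alone.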
# [10] = NCI Yeast Anticancer Drug Screen. Data for the cln2 rad14 strain (AID 165);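 further: 0% = growth equal to vehicle treated cultures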; settings: S. cerevisiae cln2 rad14 strain, stronger effect = higher value
# In short: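 Compounds are applied to the cln2 rad14 yeast strain, and growth is then compared with that of vehicle-treated cultures to give inhibition.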
# [11] = NCI Yeast Anticancer Drug Screen. Data for the bub3 strain (AID 167); settings: S. cerevisiae bub3 mutant strain, stronger effect = higher value
# In short: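 In this screen, a yeast mutant lacking normal mitotic checkpoint function is challenged with compound. Relative growth versus vehicle gives the inhibition value.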
# [12] = NCI Yeast Anticancer Drug Screen. Data for the wt2 strain (AID 169);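 further: 0% = growth of vehicle-treated yeast cultures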; settings: S. cerevisiae wt2 strain growth inhibition, stronger effect = higher value
# In short: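 This strain belongs to a panel of yeast strains with defined genetic alterations in DNA damage repair or cell cycle control. Compounds are applied, and growth inhibition is measured against vehicle-treated cultures.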
# [13] = NCI Yeast Anticancer Drug Screen. Data for the sgs1 strain (AID 173);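 further: 0% = growth of vehicle-only control cultures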; settings: S. cerevisiae sgs1 mutant, stronger effect = higher value
# In short: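 Growth of a yeast strain bearing a defined genetic alteration is measured after compound treatment. Inhibition is expressed relative to vehicle-only controls.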
# [14] = NCI Yeast Anticancer Drug Screen. Data for the mlh1 rad18 strain (AID 175); settings: S. cerevisiae mlh1 rad18 strain growth inhibition, stronger effect = higher value
# In short: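 Read-out is yeast growth inhibition, calculated against vehicle-only controls. The compound was applied to a strain engineered with DNA damage repair alterations.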
# [15] = NCI Yeast Anticancer Drug Screen. Data for the rad18 strain (AID 177); settings: S. cerevisiae rad18 mutant growth inhibition, stronger effect = higher value
# In short: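 Growth of the mutant yeast strain after compound exposure, normalised to vehicle-only cultures.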
# [16] = NCI Yeast Anticancer Drug Screen. Data for the mlh1 strain (AID 171);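 further: 0% = growth of vehicle-treated control cultures of the same strain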; settings: S. cerevisiae mlh1 strain growth inhibition, stronger effect = higher value
# In short: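 Growth of the mutant yeast strain after compound exposure, expressed as inhibition relative to vehicle-only controls.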
# [17] = at 5.0 µM (retest, dose inferred, filed as 0.5)
# [18] = at 50.0 µM (retest, dose inferred, filed as 5.0)
smiles,measurement,setting,value
Nc1nc2ccc(NCc3ccc(C(=O)NC(CCC(=O)O)C(=O)O)cc3)cc2c(=O)[nH]1 (stereo not drawn),growth inhibition,[1]; at 1.2 µM,-15% (inactive)
same,growth inhibition,[1]; at 3.7 µM,-35% (inactive)
same,growth inhibition,[1]; at 11.0 µM,-21% (inactive)
same,growth inhibition,[1]; at 33.0 µM,32% (inactive)
same,growth inhibition,[1]; at 100.0 µM,74% (active)
same,growth inhibition,[2]; at 1.2 µM,-6% (inactive)
same,growth inhibition,[2]; at 3.7 µM,-17% (inactive)
same,growth inhibition,[2]; at 11.0 µM,-19% (inactive)
same,growth inhibition,[2]; at 33.0 µM,3% (inactive)
same,growth inhibition,[2]; at 100.0 µM,55% (inactive)
same,growth inhibition,[3]; at 1.2 µM,7% (inactive)
same,growth inhibition,[3]; at 3.7 µM,-24% (inactive)
same,growth inhibition,[3]; at 11.0 µM,-9% (inactive)
same,growth inhibition,[3]; at 33.0 µM,-18% (inactive)
same,growth inhibition,[3]; at 100.0 µM,5% (inactive)
same,growth inhibition,[4]; at 1.2 µM,-14% (inactive)
same,growth inhibition,[4]; at 3.7 µM,-14% (inactive)
same,growth inhibition,[4]; at 11.0 µM,-24% (inactive)
same,growth inhibition,[4]; at 33.0 µM,0% (inactive)
same,growth inhibition,[4]; at 100.0 µM,26% (inactive)
same,growth inhibition,[5]; at 1.2 µM,7% (inactive)
same,growth inhibition,[5]; at 3.7 µM,-19% (inactive)
same,growth inhibition,[5]; [17],3% (inactive)
same,growth inhibition,[5]; at 11.0 µM,9% (inactive)
same,growth inhibition,[5]; at 33.0 µM,23% (inactive)
same,growth inhibition,[5]; [18],18% (inactive)
same,growth inhibition,[5]; at 50.0 µM,22.1% (inactive)
same,growth inhibition,[5]; at 100.0 µM,77% (active)
same,growth inhibition,[6]; at 1.2 µM,-4% (inactive)
same,growth inhibition,[6]; at 3.7 µM,1% (inactive)
same,growth inhibition,[6]; [17],-3% (inactive)
same,growth inhibition,[6]; at 11.0 µM,8% (inactive)
same,growth inhibition,[6]; at 33.0 µM,92% (active)
same,growth inhibition,[6]; [18],81% (active)
same,growth inhibition,[6]; at 50.0 µM,75.3% (active)
same,growth inhibition,[6]; at 100.0 µM,97% (active)
same,growth inhibition,[7]; at 1.2 µM,-20% (inactive)
same,growth inhibition,[7]; at 3.7 µM,-19% (inactive)
same,growth inhibition,[7]; at 11.0 µM,-31% (inactive)
same,growth inhibition,[7]; at 33.0 µM,-5% (inactive)
same,growth inhibition,[7]; at 100.0 µM,55% (inactive)
same,growth inhibition,[8]; [17],21% (inactive)
same,growth inhibition,[8]; [18],18% (inactive)
same,growth inhibition,[8]; at 50.0 µM,25% (inactive)
same,growth inhibition,[9]; at 1.2 µM,10% (inactive)
same,growth inhibition,[9]; at 3.7 µM,7% (inactive)
same,growth inhibition,[9]; at 11.0 µM,-5% (inactive)
same,growth inhibition,[9]; at 33.0 µM,2% (inactive)
same,growth inhibition,[9]; at 100.0 µM,6% (inactive)
same,growth inhibition,[10]; [17],25% (inactive)
same,growth inhibition,[10]; [18],25% (inactive)
same,growth inhibition,[10]; at 50.0 µM,8.85% (inactive)
same,growth inhibition,[11]; at 1.2 µM,-7% (inactive)
same,growth inhibition,[11]; at 3.7 µM,6% (inactive)
same,growth inhibition,[11]; [17],12% (inactive)
same,growth inhibition,[11]; at 11.0 µM,-4% (inactive)
same,growth inhibition,[11]; at 33.0 µM,6% (inactive)
same,growth inhibition,[11]; [18],-24% (inactive)
same,growth inhibition,[11]; at 50.0 µM,30.9% (inactive)
same,growth inhibition,[11]; at 100.0 µM,76% (active)
same,growth inhibition,[12]; at 1.2 µM,-24% (inactive)
same,growth inhibition,[12]; at 3.7 µM,-23% (inactive)
same,growth inhibition,[12]; at 11.0 µM,-22% (inactive)
same,growth inhibition,[12]; at 33.0 µM,-26% (inactive)
same,growth inhibition,[12]; at 100.0 µM,-17% (inactive)
same,growth inhibition,[13]; at 1.2 µM,-3% (inactive)
same,growth inhibition,[13]; at 3.7 µM,9% (inactive)
same,growth inhibition,[13]; at 11.0 µM,6% (inactive)
same,growth inhibition,[13]; at 33.0 µM,6% (inactive)
same,growth inhibition,[13]; at 100.0 µM,51% (inactive)
same,growth inhibition,[14]; [17],6% (inactive)
same,growth inhibition,[14]; [18],2% (inactive)
same,growth inhibition,[14]; at 50.0 µM,59.4% (inactive)
same,growth inhibition,[15]; at 1.2 µM,-11% (inactive)
same,growth inhibition,[15]; at 3.7 µM,1% (inactive)
same,growth inhibition,[15]; at 11.0 µM,-12% (inactive)
same,growth inhibition,[15]; at 33.0 µM,5% (inactive)
same,growth inhibition,[15]; at 100.0 µM,63% (inactive)
Cc1ccc(N=Nc2ccc(O)c(=O)cc2)cc1,growth inhibition,[1]; at 1.2 µM,-11% (inactive)
same,growth inhibition,[1]; at 3.7 µM,1% (inactive)
same,growth inhibition,[1]; at 11.0 µM,54% (inactive)
same,growth inhibition,[1]; at 33.0 µM,89% (active)
same,growth inhibition,[1]; at 100.0 µM,93% (active)
same,growth inhibition,[2]; at 1.2 µM,1% (inactive)
same,growth inhibition,[2]; at 3.7 µM,25% (inactive)
same,growth inhibition,[2]; at 11.0 µM,37% (inactive)
same,growth inhibition,[2]; at 33.0 µM,78% (active)
same,growth inhibition,[2]; at 100.0 µM,91% (active)
same,growth inhibition,[3]; at 1.2 µM,-31% (inactive)
same,growth inhibition,[3]; at 3.7 µM,-64% (inactive)
same,growth inhibition,[3]; at 11.0 µM,-24% (inactive)
same,growth inhibition,[3]; at 33.0 µM,62% (inactive)
same,growth inhibition,[3]; at 100.0 µM,87% (active)
same,growth inhibition,[4]; at 1.2 µM,8% (inactive)
same,growth inhibition,[4]; at 3.7 µM,29% (inactive)
same,growth inhibition,[4]; at 11.0 µM,56% (inactive)
same,growth inhibition,[4]; at 33.0 µM,86% (active)
same,growth inhibition,[4]; at 100.0 µM,91% (active)
same,growth inhibition,[5]; at 1.2 µM,4% (inactive)
same,growth inhibition,[5]; at 3.7 µM,5% (inactive)
same,growth inhibition,[5]; [17],17% (inactive)
same,growth inhibition,[5]; at 11.0 µM,42% (inactive)
same,growth inhibition,[5]; at 33.0 µM,83% (active)
same,growth inhibition,[5]; [18],81% (active)
same,growth inhibition,[5]; at 50.0 µM,-18.2% (inactive) and 82.3% (active)
same,growth inhibition,[5]; at 100.0 µM,92% (active)
same,growth inhibition,[6]; at 1.2 µM,-13% (inactive)
same,growth inhibition,[6]; at 3.7 µM,-7% (inactive)
same,growth inhibition,[6]; [17],-2% (inactive)
same,growth inhibition,[6]; at 11.0 µM,26% (inactive)
same,growth inhibition,[6]; at 33.0 µM,82% (active)
same,growth inhibition,[6]; [18],43% (inactive)
same,growth inhibition,[6]; at 50.0 µM,8.6% (inactive) and 88.3% (active)
same,growth inhibition,[6]; at 100.0 µM,91% (active)
same,growth inhibition,[7]; at 1.2 µM,-3% (inactive)
same,growth inhibition,[7]; at 3.7 µM,1% (inactive)
same,growth inhibition,[7]; at 11.0 µM,47% (inactive)
same,growth inhibition,[7]; at 33.0 µM,84% (active)
same,growth inhibition,[7]; at 100.0 µM,92% (active)
same,growth inhibition,[8]; [17],53% (inactive)
same,growth inhibition,[8]; [18],95% (active)
same,growth inhibition,[8]; at 50.0 µM,-10.6% (inactive) and 89.8% (active)
same,growth inhibition,[9]; at 1.2 µM,-2% (inactive)
same,growth inhibition,[9]; at 3.7 µM,16% (inactive)
same,growth inhibition,[9]; at 11.0 µM,47% (inactive)
same,growth inhibition,[9]; at 33.0 µM,83% (active)
same,growth inhibition,[9]; at 100.0 µM,93% (active)
same,growth inhibition,[10]; [17],13% (inactive)
same,growth inhibition,[10]; [18],95% (active)
same,growth inhibition,[10]; at 50.0 µM,-1.5% (inactive) and 90.4% (active)
same,growth inhibition,[12]; at 1.2 µM,-4% (inactive)
same,growth inhibition,[12]; at 3.7 µM,21% (inactive)
same,growth inhibition,[12]; at 11.0 µM,48% (inactive)
same,growth inhibition,[12]; at 33.0 µM,87% (active)
same,growth inhibition,[12]; at 100.0 µM,94% (active)
same,growth inhibition,[16]; at 1.2 µM,3% (inactive)
same,growth inhibition,[16]; at 3.7 µM,5% (inactive)
same,growth inhibition,[16]; at 11.0 µM,47% (inactive)
same,growth inhibition,[16]; at 33.0 µM,83% (active)
same,growth inhibition,[16]; at 100.0 µM,90% (active)
same,growth inhibition,[13]; at 1.2 µM,7% (inactive)
same,growth inhibition,[13]; at 3.7 µM,28% (inactive)
same,growth inhibition,[13]; at 11.0 µM,57% (inactive)
same,growth inhibition,[13]; at 33.0 µM,85% (active)
same,growth inhibition,[13]; at 100.0 µM,93% (active)
same,growth inhibition,[14]; [17],9% (inactive)
same,growth inhibition,[14]; [18],90% (active)
same,growth inhibition,[14]; at 50.0 µM,-6.6% (inactive) and 86.5% (active)
same,growth inhibition,[15]; at 1.2 µM,0% (inactive)
same,growth inhibition,[15]; at 3.7 µM,22% (inactive)
same,growth inhibition,[15]; at 11.0 µM,50% (inactive)
same,growth inhibition,[15]; at 33.0 µM,86% (active)
same,growth inhibition,[15]; at 100.0 µM,93% (active)
